One assay concerns the target SF3B2 (UniProt Q13435). The note with it: DSSO, in cells.
Chain of TMEM109 (Q9BVC6 whole entry): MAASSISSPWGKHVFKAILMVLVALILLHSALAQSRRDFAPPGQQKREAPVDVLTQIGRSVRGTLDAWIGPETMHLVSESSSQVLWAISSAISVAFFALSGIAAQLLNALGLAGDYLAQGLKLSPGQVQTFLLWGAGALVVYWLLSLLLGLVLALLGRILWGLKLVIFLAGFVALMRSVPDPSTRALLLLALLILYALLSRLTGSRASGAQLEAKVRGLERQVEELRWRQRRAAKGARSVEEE
Chain of SNRPE, P62304 (P62304 whole entry): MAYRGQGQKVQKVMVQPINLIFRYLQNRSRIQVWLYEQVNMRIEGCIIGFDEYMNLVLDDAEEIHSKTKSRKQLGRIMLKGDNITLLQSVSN
Chain of HTATSF1, O43719 (O43719 whole entry): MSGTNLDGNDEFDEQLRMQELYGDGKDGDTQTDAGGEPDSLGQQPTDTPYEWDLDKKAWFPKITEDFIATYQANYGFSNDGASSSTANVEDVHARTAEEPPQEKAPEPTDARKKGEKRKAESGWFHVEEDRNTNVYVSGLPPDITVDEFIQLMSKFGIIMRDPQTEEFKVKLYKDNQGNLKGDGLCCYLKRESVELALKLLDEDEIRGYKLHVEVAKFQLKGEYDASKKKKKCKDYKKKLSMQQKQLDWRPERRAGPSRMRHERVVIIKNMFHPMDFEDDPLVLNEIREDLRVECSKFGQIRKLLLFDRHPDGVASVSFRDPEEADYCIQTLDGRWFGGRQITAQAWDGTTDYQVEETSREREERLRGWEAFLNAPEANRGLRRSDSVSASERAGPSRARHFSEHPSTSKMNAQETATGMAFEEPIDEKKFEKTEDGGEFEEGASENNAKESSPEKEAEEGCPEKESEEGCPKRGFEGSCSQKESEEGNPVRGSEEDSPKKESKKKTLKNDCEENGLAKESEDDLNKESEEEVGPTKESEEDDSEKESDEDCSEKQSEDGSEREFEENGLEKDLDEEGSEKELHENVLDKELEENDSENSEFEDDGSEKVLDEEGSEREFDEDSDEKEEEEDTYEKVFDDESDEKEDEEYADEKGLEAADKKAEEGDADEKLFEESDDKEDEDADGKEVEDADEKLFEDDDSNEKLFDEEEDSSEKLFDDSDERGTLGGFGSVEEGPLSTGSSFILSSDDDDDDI
Chain of TMEM43, Q9BTV4 (Q9BTV4 whole entry): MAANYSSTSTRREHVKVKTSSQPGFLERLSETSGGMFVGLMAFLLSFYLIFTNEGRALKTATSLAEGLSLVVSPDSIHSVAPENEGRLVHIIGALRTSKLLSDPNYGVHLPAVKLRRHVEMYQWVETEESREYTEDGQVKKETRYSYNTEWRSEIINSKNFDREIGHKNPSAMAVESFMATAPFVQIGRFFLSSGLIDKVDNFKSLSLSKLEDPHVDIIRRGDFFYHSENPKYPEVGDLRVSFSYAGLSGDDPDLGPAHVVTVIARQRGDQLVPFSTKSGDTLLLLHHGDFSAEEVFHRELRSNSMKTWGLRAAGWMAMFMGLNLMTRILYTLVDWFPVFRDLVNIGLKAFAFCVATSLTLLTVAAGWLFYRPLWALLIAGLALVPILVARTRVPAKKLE
Chain of ANXA4, P09525 (P09525 whole entry): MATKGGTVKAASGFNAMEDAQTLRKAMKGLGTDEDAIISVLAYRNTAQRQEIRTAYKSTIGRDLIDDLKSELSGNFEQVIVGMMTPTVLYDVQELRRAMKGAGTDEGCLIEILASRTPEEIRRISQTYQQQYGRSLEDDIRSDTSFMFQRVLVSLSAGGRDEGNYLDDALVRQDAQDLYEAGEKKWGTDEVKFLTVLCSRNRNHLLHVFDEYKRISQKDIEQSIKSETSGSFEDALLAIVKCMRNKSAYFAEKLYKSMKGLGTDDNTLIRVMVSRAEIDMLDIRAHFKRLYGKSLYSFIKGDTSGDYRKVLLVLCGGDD
Chain of ANXA3, P12429 (P12429 whole entry): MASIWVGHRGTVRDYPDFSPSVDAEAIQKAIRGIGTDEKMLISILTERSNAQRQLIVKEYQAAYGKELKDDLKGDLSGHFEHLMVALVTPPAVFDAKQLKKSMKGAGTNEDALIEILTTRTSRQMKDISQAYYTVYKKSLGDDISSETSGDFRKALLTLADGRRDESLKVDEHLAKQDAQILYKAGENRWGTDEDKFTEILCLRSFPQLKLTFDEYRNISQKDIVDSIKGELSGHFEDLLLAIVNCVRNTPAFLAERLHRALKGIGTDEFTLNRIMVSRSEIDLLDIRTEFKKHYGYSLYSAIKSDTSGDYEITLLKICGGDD
Chain of CANX, P27824 (P27824 whole entry): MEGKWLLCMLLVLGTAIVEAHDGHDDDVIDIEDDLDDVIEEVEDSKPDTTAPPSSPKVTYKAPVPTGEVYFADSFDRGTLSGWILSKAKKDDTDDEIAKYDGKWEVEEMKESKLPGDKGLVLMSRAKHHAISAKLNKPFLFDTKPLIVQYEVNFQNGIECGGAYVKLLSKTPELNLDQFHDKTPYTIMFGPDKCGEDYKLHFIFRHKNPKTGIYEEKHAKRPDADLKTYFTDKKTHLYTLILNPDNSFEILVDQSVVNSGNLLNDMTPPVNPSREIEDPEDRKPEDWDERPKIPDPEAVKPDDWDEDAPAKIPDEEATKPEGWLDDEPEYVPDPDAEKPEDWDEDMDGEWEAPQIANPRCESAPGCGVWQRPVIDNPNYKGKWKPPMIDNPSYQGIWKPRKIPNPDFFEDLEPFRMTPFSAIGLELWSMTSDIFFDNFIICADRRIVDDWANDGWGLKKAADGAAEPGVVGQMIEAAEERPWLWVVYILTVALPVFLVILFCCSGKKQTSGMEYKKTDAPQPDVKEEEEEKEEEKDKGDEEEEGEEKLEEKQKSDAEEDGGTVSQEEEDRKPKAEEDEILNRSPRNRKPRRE
For SNRPE, P62304, the cross-linked residues entry is on record as “K12 - K352”.
For SNRPB, P14678, the cross-linked residues entry is recorded as “K57 - S319”.
On the same count and under the same terms, for HTATSF1, O43719 the value was “K217 - K543”; for SNRPA1, P09661, “K172 - S319”.

A further assay concerns the target TMEM109 (UniProt Q9BVC6). The settings on record: DSSO, in cells.
For TMEM43, Q9BTV4, the cross-linked residues entry is reported as “K18 - K215”.
On the same count and under the same terms, the entry for ANXA4, P09525 is “K57 - K215”; for CANX, P27824 it is “K516 - K215”; for ANXA3, P12429 it is “K263 - K215”.
